Sampled rows, rich in hits. Any-hit rate of the full collection: about 4.1%.
hcDAF12 agonist – H. contortus DAF-12 nuclear receptor activators, primary screen, cell-based, luminescence, HEK293, lit1-tk-luc reporter; HEK293 hcDAF-12 lit1-tk-luc reporter; 0% DMSO, 100% Δ7-dafachronic acid; activation, % at 6.8 µM; 1.4% of 370,000 active;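 active = activation above the mean of all tested compounds plus 3 SD, cut at about 5.5% in these data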
DAX1 inh-1 – DAX1 (NR0B1) inhibitors on StAR promoter, primary screen, cell-based, luminescence, SF-1 (NR5A1), full-length DAX-1. HEK293T StAR-luciferase reporter, SF-1/DAX-1 repression relief. inhibition, % at 6.8 µM. 1.1% of 370,000 active. AID 652010, 2013;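 active = inhibition above the mean over all tested compounds plus 3 SD, cut at about 3.6% in these data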;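 also: higher inhibition means more luminescence from relief of DAX-1 repression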
ssDAF-12 act – S. stercoralis DAF-12 nuclear receptor activators, primary screen, cell-based, luminescence, HEK293, GRIP1 co-expression, lit1-tk-luc; Nuclear hormone receptor DAF-12 (Strongyloides stercoralis); HEK293 ssDAF-12/GRIP1 lit1-tk-luc reporter; % of 3 µM dafachronic acid response; activation, % at 6.8 µM; 1% of 370,000 active;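 active = activation above the mean over all tested compounds plus 3 SD, cut at about 0.9% in these data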
hgDAF-12 ag – H. glycines DAF-12 receptor agonists, primary screen, cell-based, luminescence, HEK293, GAL4 fusion, UAS-luciferase; 1.8% of 370,000 active; HEK293 GAL4-hgDAF12 UAS-luciferase reporter, agonist luminescence; normalized to butyrate control; activation, % at 6.8 µM;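 active = activation above a cutoff set at the mean of all screened compounds plus 3 SD, cut at about 10% in these data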
DAX1 inh-2 – DAX1 (NR0B1) inhibitors, primary screen, cell-based, HEK293, Gal4-DAX1, luciferase luminescence. Nuclear receptor subfamily 0 group B member 1 (Homo sapiens), P51843. HEK293 Gal4-DAX1 luciferase reporter. inhibition, % at 6.75 µM. 0.99% of 340,000 active;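 active = inhibition above the mean over all tested compounds plus 3 SD, cut at about 4.2% in these data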;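 also: inhibition shows as a rise in luminescence from relieved DAX1 repression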
Target sequence (P51843 207-470 limits assumed): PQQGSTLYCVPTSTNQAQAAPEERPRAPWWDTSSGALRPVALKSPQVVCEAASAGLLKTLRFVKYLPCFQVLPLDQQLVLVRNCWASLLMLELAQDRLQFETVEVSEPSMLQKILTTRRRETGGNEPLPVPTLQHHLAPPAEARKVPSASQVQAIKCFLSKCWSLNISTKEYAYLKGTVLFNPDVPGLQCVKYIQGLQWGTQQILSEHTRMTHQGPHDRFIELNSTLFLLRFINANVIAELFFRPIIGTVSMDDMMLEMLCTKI
PolyA inh – polyadenylation inhibitors in yeast reporter cells, primary screen, luminescence, S. cerevisiae. S. cerevisiae SKY197-pL101 polyadenylation reporter, beta-gal luminescence; efflux-impaired pdr1/pdr3 knockout yeast; score 100 = 6 SD above DMSO. activity score, % at 12 µM. 0.02% of 300,000 active;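 active = lowest replicate activity score at least 50, where 100 means six control SD above control mean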;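 also: yeast exposed to compound for 9 h at 30 °C; higher score means more reporter readthrough which indicates perturbed polyadenylation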
Of the large screens only hits and unclear results are named; the others gave an inactive call.

Cc1ccccc1Oc1ccc2c(c1)[C@@H]1C[C@H](N(C)C(=S)Nc3ccc(F)cc3)[C@H]([C@H](C)O)C(=O)N1CC2	none (no result: PolyA inh)
CC1CCc2nn(CC(=O)NCCCN3CCCCC3)cc2C1 (stereo not given)	none
O=C(CSc1nc2ccccc2nc1N1CCCCC1)N1CCN(S(=O)(=O)c2cc(Cl)ccc2Cl)CC1	none (no result: DAX1 inh-2, PolyA inh)
Cc1ccc(S(=O)(=O)/N=C/N(C)C)cc1	none
Cc1nnc(SC(C)C(=O)Nc2ccc3ccccc3c2)[nH]c1=O (stereo not given)	ssDAF-12 act 1.3
CCOC(=O)c1ccc(OC)c(OC)c1Cl	DAX1 inh-2 5.8
O=C(NC(=S)NC1CCCC1)c1ccccc1	DAX1 inh-1 3.9, hgDAF-12 ag 12.8
COc1ccc(-c2nnc(-c3ccccc3)o2)cc1OC	hgDAF-12 ag 10.5
CN1C(=O)c2cc(NC(=O)C3CCOCC3)ccc2OC[C@@H]2O[C@@H](CC(=O)NCc3ccccc3F)CC[C@@H]21	none (no result: DAX1 inh-2, PolyA inh)
CN(C)C=Nc1ccc(Cn2cnc3nc4ccc(Cl)cc4cc3c2=O)cc1	none (no result: DAX1 inh-2, PolyA inh)
CCn1c(=O)c(C(=O)NNC(=O)c2ccccc2)c(O)c2ccccc21	none
Cc1[nH]c(=O)[nH]c(=O)c1CCSSCCc1c(C)[nH]c(=O)[nH]c1=O	none (no result: DAX1 inh-2, PolyA inh)
O=C(Nc1nc2ccccc2[nH]1)c1ccccc1O	ssDAF-12 act 1.2, hgDAF-12 ag 11
CCN(CC(=O)Nc1cccc(F)c1)CC(=O)Nc1ccccc1OC	none
Cc1nn(-c2ccc(F)cc2)c2sc(C(=O)OCC(=O)N3CCC(C)CC3)cc12	DAX1 inh-2 6.3
Cc1noc(C)c1C(=O)N1CCC(n2nnc3ncccc32)CC1	none (no result: DAX1 inh-2, PolyA inh)
CCCN1C(=O)c2n[nH]c(C)c2C1c1ccc(Br)cc1 (stereo not given)	none (no result: DAX1 inh-2, PolyA inh)
CC(C)[C@H](NC(=O)N1CC(=O)Nc2ccccc21)C(=O)N[C@H](Cc1c[nH]c2ccccc12)C(=O)O	ssDAF-12 act 1.6
CCOC(=O)c1sc(NC(=O)CSc2nncn2C)nc1C	DAX1 inh-2 5.2
COC(=O)C1CN(Cc2ccccc2)CCS(=O)(=O)N1Cc1cccc(Cl)c1 (stereo not given)	none (no result: DAX1 inh-2, PolyA inh)
COc1ccccc1NS(=O)(=O)c1cc(NC(=O)c2ccccc2C)ccc1N1CCOCC1	none (no result: PolyA inh)
Cc1ccc(-n2nc3ccc(N)cc3n2)cc1C	hcDAF12 agonist 5.8
CCN1CCN(C(=O)c2cc3c(s2)-c2c(C)cccc2OC3)CC1	DAX1 inh-2 5.9 (no result: hcDAF12 agonist, DAX1 inh-1, ssDAF-12 act, hgDAF-12 ag)
Cc1ccc(Nc2c(-c3ccc(C)o3)nc3ncccn23)cc1	PolyA inh 57
COc1ccc(C(=O)N(C)C(C)c2nccs2)cc1OC1CCN(C(C)=O)CC1 (stereo not given)	none (no result: PolyA inh)
CCC1=C(c2ccc(OC)cc2)CCC(C(=O)O)C1C (stereo not given)	ssDAF-12 act 60.6 (no result: PolyA inh)
Cc1ccccc1CN1[C@@H](C)[C@H](c2ccccc2)Oc2cccc(NCCc3ccccc3)c2S1(=O)=O	none (no result: DAX1 inh-2, PolyA inh)
O=C(OCc1ccccc1)c1c(-c2ccccc2)oc2c1C(OCCO)CCC2 (stereo not given)	ssDAF-12 act 1.5 (no result: DAX1 inh-2, PolyA inh)
CC(C)c1ccc(C(O)Cc2nc3ccccc3n2C)cc1 (stereo not given)	DAX1 inh-2 4.6
O=C(NC(=S)NNS(=O)(=O)c1ccccc1)c1cccnc1	ssDAF-12 act 1.1
Cc1ccc(S(=O)(=O)NC[C@H]2CN(S(=O)(=O)c3ccc(C)cc3)[C@@H](Cc3ccccc3)CO2)cc1	none (no result: DAX1 inh-1, DAX1 inh-2, PolyA inh)
O=C(Nc1ccc(NC(=O)c2ccccc2F)cc1)c1cccs1	DAX1 inh-1 4.2 (no result: PolyA inh)
O=C(Cc1cnc2ncnn2c1)N1CCc2c([nH]c3ccccc23)C1c1ccccc1F (stereo not given)	ssDAF-12 act 1.7
CCOc1cc(-c2noc(-c3cccnc3)n2)ccc1OC	DAX1 inh-2 4.6
CCC(=O)Nc1ccc(Br)cn1	none
COc1ccccc1N1CCN(CCOc2c(OC)cccc2OC)CC1	DAX1 inh-2 4.6
Cc1ccc(/C=C2\CCC(C3CCCC3)C2=O)cc1 (stereo not given)	ssDAF-12 act 0.9, DAX1 inh-2 4.5
CCO[C@H]1OC(C(=O)O)=C[C@@H](C)[C@@H]1CCCO	none
CCOc1ccc2nc(NC(=O)Cn3[nH]c(=O)c4ccccc4c3=O)sc2c1	hgDAF-12 ag 11, DAX1 inh-2 6.8
Cc1ccsc1/C=C1\CCC(C2CCCC2)C1=O (stereo not given)	DAX1 inh-2 5.6
COc1ccc(/C=C2\CCc3ccccc3C2=O)cc1OC	none
COc1ccccc1C=NN=Cc1ccccc1OC	ssDAF-12 act 1.1 (no result: PolyA inh)
CCC(C(=O)NC(C)(C)C)N(C(=O)Cn1nnc(-c2ccccc2F)n1)c1cccc2c1CCCC2 (stereo not given)	DAX1 inh-2 4.3
Cc1ccc(/C=C/C(=O)c2ccc(C)cc2)cc1	none
O=C1CCC[C@H]2C[C@H](NCc3cccc(Cl)c3)CC[C@]23CCCN13	none (no result: DAX1 inh-1, DAX1 inh-2, PolyA inh)
COC(=O)C(Cc1ccc(O)cc1)NS(=O)(=O)Cc1ccccc1 (stereo not given)	none (no result: DAX1 inh-2, PolyA inh)
O=C(Nc1cccnc1Cl)c1cc(-c2ccc(F)cc2)on1	DAX1 inh-2 5.0
CCCCOCCCNC(=O)C[C@H]1C[C@@]2(C(=O)OCC)CCCC3=C2N(CCC3)C1=O	none (no result: DAX1 inh-2, PolyA inh)
O=c1ccn(-c2ccccc2)[nH]1	DAX1 inh-2 4.4
CC(=O)c1ccc(NC(=O)c2cc(Cl)sc2Cl)cc1	ssDAF-12 act 1.4, hgDAF-12 ag 12.4
O=C(Cn1ncc(N2CCCC2)c(Cl)c1=O)c1ccc(Cl)cc1	ssDAF-12 act 1.6
Cc1ccc(-n2ncc3c(=O)n(CC(=O)N(C)C)cnc32)cc1C	none
COc1ccc(-c2nnc(SCC(=O)NN=C/C=C\c3ccco3)n2-c2ccc(OC)cc2)cc1	none (no result: DAX1 inh-2, PolyA inh)
Cc1cc(C(=O)NN)c(C)o1	DAX1 inh-2 6.2
COc1ccc(/C=C/S(=O)(=O)NCc2ccc(F)cc2)c(CNC(=O)OC(C)(C)C)c1	none (no result: DAX1 inh-2, PolyA inh)
COc1cc(/C=C/c2ccc3cccc(O)c3n2)ccc1O	none
CCOC(=O)c1cc(C#N)c(SCC(N)=O)[nH]c1=O	DAX1 inh-2 4.5
